Experiment [1] in a line: qHTS assay to test for compound auto fluorescence at 535 nm (green) in HEK293 cells (AID 720680).
Experiment [2] can be described thus: qHTS assay to test for compound auto fluorescence at 460 nm (blue) in HEK293 cell free culture (AID 720681). In outline: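 Test compounds were pinned into cell-free culture medium (DMEM with 10% FBS) and fluorescence was read directly at Ex/Em 405/460 nm. Signals were expressed as fluorescence equivalents of triamterene, with DMSO vehicle as control.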
On the technique in general: In qHTS, concentration-response curves come from the screen itself.

Experiment [3] in a line: qHTS assay to test for compound auto fluorescence at 535 nm (green) in HEK293 cell free culture (AID 720682). In outline:
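Intrinsic compound fluorescence is measured in culture medium containing 10% FBS, with excitation at 485 nm and detection at 535 nm, referenced to fluorescein.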

Experiment [4] can be described thus: qHTS assay to test for compound auto fluorescence at 590 nm (red) in HEK293 cell free culture (AID 720683). In outline:
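Tox21 10K library compounds were pinned into cell-free DMEM with 10% FBS and fluorescence was read at excitation 540 nm. Activity is expressed as Rose Bengal sodium equivalency.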

Experiment [5] is described as follows: qHTS assay to test for compound auto fluorescence at 590 nm (red) in HepG2 cell free culture (AID 720684). A digest of the protocol:
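Ex 540 / Em 590 nm read of compound in cell-free MEM (10% FBS). Rose Bengal sodium reference.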

The nature of experiment [6]: qHTS assay to test for compound auto fluorescence at 460 nm (blue) in HepG2 cell free culture (AID 720685). In outline: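 Cell-free plates of MEM plus 10% FBS received 23 nL compound or DMSO vehicle; blue-channel (405/460 nm) intensity scored against triamterene as reference fluorophore.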
Experiment [7] in a line: qHTS assay to test for compound auto fluorescence at 535 nm (green) in HepG2 cell free culture (AID 720686).
A short description of experiment [8]: qHTS assay to test for compound auto fluorescence at 460 nm (blue) in HepG2 cells (AID 720687). In outline:
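Cells (2,000/well in MEM with 10% FBS) attached overnight at 37 C, then were exposed to compound or DMSO for 1 hr at 37 C, 5% CO2. Fluorescence read at Ex/Em 405/460 nm, expressed as triamterene-equivalent signal.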

Experiment [9] deals with Glucocorticoid receptor (Homo sapiens) (UniProt P04150). In words: qHTS assay to identify small molecule agonists of the glucocorticoid receptor (GR) signaling pathway (AID 720691; active = well fitted activation curve with a large enough effect in the signal ratio in the repeat runs, not every such curve was filed as active; the % refers to the signal ratio; also: potency is read from the fitted curve at half-maximal effect). The following applies: GR-bla HeLa, beta-lactamase reporter ratio, 18 h; activation: at 62.4 µM (top of the series). A digest of the protocol: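 Steps: seed GR-bla HeLa cells, incubate 4 h at 37 C/5% CO2; pin-transfer DMSO-dissolved compounds; incubate 18 h at 37 C; add LiveBLAzer B/G FRET substrate; after 2 h at room temperature, measure fluorescence.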
Glucocorticoid receptor (Homo sapiens), sequence (P04150 whole entry, looked up): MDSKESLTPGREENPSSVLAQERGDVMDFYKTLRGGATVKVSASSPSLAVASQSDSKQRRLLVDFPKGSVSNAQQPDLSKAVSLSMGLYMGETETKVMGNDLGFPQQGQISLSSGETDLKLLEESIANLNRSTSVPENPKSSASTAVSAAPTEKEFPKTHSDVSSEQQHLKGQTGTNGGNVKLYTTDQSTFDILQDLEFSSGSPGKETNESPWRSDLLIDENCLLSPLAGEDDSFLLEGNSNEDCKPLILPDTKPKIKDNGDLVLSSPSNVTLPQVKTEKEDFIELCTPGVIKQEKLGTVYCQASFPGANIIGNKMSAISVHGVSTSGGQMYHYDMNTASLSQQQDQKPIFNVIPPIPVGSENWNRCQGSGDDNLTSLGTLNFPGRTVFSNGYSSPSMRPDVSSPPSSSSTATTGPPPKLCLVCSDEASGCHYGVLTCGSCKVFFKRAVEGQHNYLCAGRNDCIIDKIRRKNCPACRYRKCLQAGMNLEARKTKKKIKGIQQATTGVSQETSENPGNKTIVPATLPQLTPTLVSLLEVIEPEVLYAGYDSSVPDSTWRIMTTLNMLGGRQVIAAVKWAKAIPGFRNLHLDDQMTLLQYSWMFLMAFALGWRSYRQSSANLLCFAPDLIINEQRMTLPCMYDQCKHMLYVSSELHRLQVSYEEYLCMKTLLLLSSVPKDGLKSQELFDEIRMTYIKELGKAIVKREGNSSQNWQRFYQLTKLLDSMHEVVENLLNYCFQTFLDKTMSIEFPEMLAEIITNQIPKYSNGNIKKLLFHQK

For experiment [10] the target is unchanged. In words: qHTS assay to identify small molecule antagonists of the glucocorticoid receptor (GR) signaling pathway (AID 720692; active = well fitted inhibition curve with a large enough effect in the signal ratio in the repeat runs, not every such curve was filed as active; the % refers to the signal ratio; also: potency is read from the fitted curve at half-maximal effect). A digest of the protocol:
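Antagonism was scored as loss of dexamethasone-driven (5 nM final) reporter signal in HeLa cells bearing a glucocorticoid response element–beta-lactamase construct, after 18 h compound exposure at 37 C and 2 h FRET substrate loading.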

Records with an inconclusive call do not appear. Active and inactive are the calls of the source. Unless noted, calls follow the shape of the dose curve; as a rule, active = well fitted curve in the direction sought with a large enough effect in the repeat runs; inconclusive = weak or mixed curves; inactive = flat fitted curve, though single readings scatter. Positions of bridges follow the written chain, without caps; N, C: chain ends. Non-standard residues stand in square brackets, D forms with d. Residues, ends and D or L forms follow the SMILES beside them. *: point of attachment. X2 = CC[C@H](C)CCCCC(=O)*; Dab = NCC[C@H](N)C(=O)O

On to `CCCCCCCCCCCCCCCCCC[N+](C)(C)CCC[Si](OC)(OC)OC`, for which the Potency result in [1], in [2], in [3], in experiment [4], in [5] and in experiment [7] was “inactive” throughout. Moreover, the Potency entry in [9] and in experiment [10] was “inactive” throughout. Also, the outcome in experiment [6] and in experiment [8] was inactive.
Take `CN(C)C(=O)CCSC(SCCC(=O)O)c1cccc(/C=C/c2ccc3ccc(Cl)cc3n2)c1` (stereo not given): the Potency result in experiment [1], in [2], in experiment [3], in experiment [4], in experiment [5] and in experiment [7] was “inactive” in each case. For the same compound, the Potency entry in experiment [9] is “inactive”. For the same compound, the result in experiment [6] and in experiment [8] was inactive. In addition, in [10], the Potency was 8.49 µM (active).
For the compound `CN1CC(O)c2cc(N=NC(N)=O)c(O)cc21` (stereo not given), the Potency result in experiment [1], in [2], in [3], in [4], in experiment [5] and in [7] was “inactive” each time. The Potency entry in [9] and in [10] was “inactive” in each case. Also, the compound was classed as inactive in [6] and in experiment [8].
For `CN1CCN(C(c2ccccc2)c2ccc(Cl)cc2)CC1` (stereo not given), the Potency entry in experiment [1], in experiment [2], in experiment [3], in [4], in experiment [5] and in experiment [7] was “inactive” in each case. In addition, the Potency entry in experiment [9] and in experiment [10] was “inactive” throughout. Further, the compound was classed as inactive in [6] and in experiment [8].
`CO[C@H]1C=CO[C@@]2(C)Oc3c(C)c(O)c4c(O)c(c(/C=N/N5CCN(C6CCCC6)CC5)c(O)c4c3C2=O)NC(=O)/C(C)=C\C=C[C@H](C)[C@H](O)[C@@H](C)[C@@H](O)[C@@H](C)[C@H](OC(C)=O)[C@@H]1C`: the Potency result in experiment [1], in experiment [2], in [3], in experiment [4], in experiment [5] and in [7] was “inactive” each time. Further, in experiment [9], the Potency entry was “inactive”. Also, the compound was called inactive in experiment [6] and in [8]. Also, in experiment [10], the Potency is 21.3 µM (active).
On to `O=C1NCCN1c1ncc([N+](=O)[O-])s1`, for which the Potency result in [1], in [2], in experiment [3], in experiment [4], in experiment [5] and in experiment [7] was “inactive” in each case. In addition, the Potency entry in experiment [9] and in [10] was “inactive” in each case. For the same compound, the outcome in [6] and in [8] was inactive.
As to `CCCCCC(O)/C=C/C=O` (stereo not given), the Potency entry in experiment [1], in [2], in experiment [3], in experiment [4], in [5] and in [7] was “inactive” each time. Also, the Potency result in experiment [9] and in experiment [10] was “inactive” each time. Further, the outcome in experiment [6] and in [8] was inactive.
In the case of `CCCCCCCCCCCCCCCC(=O)O[C@@H]1CC(C)=C(/C=C/C(C)=C/C=C/C(C)=C/C=C/C=C(C)/C=C/C=C(C)/C=C/C2=C(C)C[C@@H](OC(=O)CCCCCCCCCCCCCCC)CC2(C)C)C(C)(C)C1`, the Potency result in experiment [1], in experiment [2], in experiment [3], in experiment [4], in experiment [5] and in experiment [7] was “inactive” throughout. The Potency result in experiment [9] is “inactive”. Moreover, the call in [6] and in experiment [8] was inactive. Also, the Potency in experiment [10] was 12 µM (active).
On to `CCC(=O)O[C@@H]1CC(=O)O[C@H](C)C/C=C/C=C/[C@H](O)[C@H](C)C[C@H](CC=O)[C@H](O[C@@H]2O[C@H](C)[C@@H](O[C@H]3C[C@@](C)(O)[C@@H](OC(=O)CC)[C@H](C)O3)[C@H](N(C)C)[C@H]2O)[C@H]1OC`, for which the Potency result in experiment [1], in experiment [2], in experiment [3], in experiment [4], in experiment [5] and in experiment [7] was “inactive” each time. The Potency result in experiment [9] and in experiment [10] was “inactive” in each case. The outcome in experiment [6] and in experiment [8] was inactive.
For `O=S(=O)(O)c1cc(O)c2c(N=Nc3ccc(Nc4ccccc4)c4c(S(=O)(=O)O)cccc34)cc(S(=O)(=O)O)cc2c1`, the Potency result in experiment [1], in experiment [2], in [3], in [4], in experiment [5] and in experiment [7] was “inactive” in each case. For the same compound, the Potency result in experiment [9] and in experiment [10] was “inactive” in each case. Besides, the result in experiment [6] and in experiment [8] was inactive.
Turning to `CC1(C)S[C@@H]2[C@H](NC(=O)[C@H](NC(=O)N3CCN(S(C)(=O)=O)C3=O)c3ccccc3)C(=O)N2[C@H]1C(=O)O`, the Potency entry in experiment [1], in experiment [2], in [3], in [4], in experiment [5] and in experiment [7] was “inactive” in each case. Also, the Potency result in [9] and in experiment [10] was “inactive” in each case. The result in [6] and in experiment [8] was inactive.
In the case of `C#CCOc1ccc2c(C)cc(=O)oc2c1`, the Potency result in [1], in experiment [2], in experiment [3], in [4], in experiment [5] and in experiment [7] was “inactive” each time. Besides, the Potency result in experiment [9] and in experiment [10] was “inactive” in each case. For the same compound, the compound was called inactive in experiment [6] and in experiment [8].
On to `CC(=O)Oc1c(C)cc(OCC(O)CNC(C)C)c(C)c1C` (stereo not given), for which the Potency result in experiment [1], in experiment [2], in experiment [3], in experiment [4], in experiment [5] and in experiment [7] was “inactive” throughout. For the same compound, the Potency result in experiment [10] was “inactive”. Moreover, the call in [6] and in experiment [8] was inactive. In addition, the Potency in [9] is 21.3 µM (active).
For `CCC(C)(C)OC(=O)N[C@@H](Cc1c[nH]c2ccccc12)C(=O)N[C@@H](CCSC)C(=O)N[C@@H](CC(=O)O)C(=O)N[C@@H](Cc1ccccc1)C(N)=O`, the Potency entry in [1], in experiment [2], in [3], in experiment [4], in [5] and in experiment [7] was “inactive” in each case. For the same compound, the Potency entry in [9] and in experiment [10] was “inactive” in each case. The outcome in experiment [6] and in experiment [8] was inactive.
For the compound `CCCCCCCN(CC)CCCC(O)c1ccc(NS(C)(=O)=O)cc1` (stereo not given), the Potency result in experiment [1], in experiment [2], in experiment [3], in [4], in [5] and in [7] was “inactive” each time. Moreover, the Potency entry in experiment [9] and in experiment [10] was “inactive” throughout. Also, the compound was called inactive in experiment [6] and in experiment [8].
With `CN1c2c(nc(N)[nH]c2=O)NCC1CNc1ccc(C(=O)NC(CCC(=O)O)C(=O)O)cc1` (stereo not given), the Potency entry in experiment [1], in experiment [2], in [3], in experiment [4], in experiment [5] and in [7] was “inactive” in each case. Also, the Potency result in [9] and in experiment [10] was “inactive” each time. Also, the call in experiment [6] and in experiment [8] was inactive.
Consider `CC[C@H](C)CCCCC(=O)N[C@@H](CCN)C(=O)N[C@H](C(=O)N[C@@H](CCN)C(=O)N[C@H]1CCNC(=O)[C@@H]([C@H](C)O)NC(=O)[C@H](CCN)NC(=O)[C@H](CCN)NC(=O)[C@H](CC(C)C)NC(=O)[C@@H](CC(C)C)NC(=O)[C@H](CCN)NC1=O)[C@@H](C)O` (X2-[Dab]T[Dab][Dab][Dab][dL]L[Dab][Dab][dT]; lactam 4-C), for which the Potency result in experiment [1], in [2], in [3], in experiment [4], in experiment [5] and in experiment [7] was “inactive” in each case. Further, the Potency entry in experiment [9] and in experiment [10] was “inactive” each time. Besides, the compound was classed as inactive in experiment [6] and in [8].
As to `O=C(O)c1nc(=O)[nH]c(=O)[nH]1`, the Potency entry in experiment [1], in [2], in [3], in [4], in experiment [5] and in experiment [7] was “inactive” in each case. The Potency entry in experiment [9] and in [10] was “inactive” in each case. In addition, the outcome in experiment [6] and in experiment [8] was inactive.
Consider `CC(C)(CO)[C@@H](O)C(=O)NCCC(=O)NCCSSCCNC(=O)CCNC(=O)[C@H](O)C(C)(C)CO`, for which the Potency result in experiment [1], in [2], in experiment [3], in experiment [4], in experiment [5] and in experiment [7] was “inactive” each time. Also, the Potency result in experiment [9] and in [10] was “inactive” each time. The compound was called inactive in experiment [6] and in experiment [8].
As to `c1ccc2c(CCC3CCNCC3)c[nH]c2c1`, the Potency entry in [1], in experiment [2], in experiment [3], in experiment [4], in experiment [5] and in experiment [7] was “inactive” throughout. Moreover, the Potency entry in [9] and in experiment [10] was “inactive” in each case. The result in [6] and in experiment [8] was inactive.
In the case of `CCOC(=O)c1c[nH]c2cc(OCC(C)C)c(OCC(C)C)cc2c1=O`, the Potency result in [1], in experiment [2], in [3], in experiment [4], in experiment [5] and in experiment [7] was “inactive” in each case. The Potency result in experiment [9] and in experiment [10] was “inactive” each time. Moreover, the outcome in [6] and in [8] was inactive.

Source of the values: PubChem BioAssay (Tox21).
